Source: PubChem BioAssay
LDHA inh: qHTS assay for inhibitors of human lactate dehydrogenase. L-lactate dehydrogenase A chain (Homo sapiens), P00338. 0.15% of 480,000 active. activity change, % (values are at about 110 or 230 µM). purified LDHA, NADH/diaphorase-resazurin fluorescence; active compounds read low; in the data active = activity change below about -30%; inconclusive = mostly about -25% to -30%;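 also: plate controls were DMSO wells for no effect and wells without enzyme for full effect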
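Remaining NADH was detected by diaphorase (0.133 mg/mL) converting 37 µM resazurin to fluorescent resorufin, read at 0 and 20 minutes. The preceding 5-minute room-temperature reaction used 2 nM LDHA, 0.2 mM sodium pyruvate and 0.06 mM NADH at pH 7.4.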
RGS4 inh: Inhibitors of Regulator of G Protein Signaling (RGS) 4: qHTS; AID 504845, 2011; Potency, µM (titrated, usually from 114 µM), inactives show at the top dose activity change, negative = inhibition, actives largely listed as inhibitors; Transcreener GDP fluorescence polarization, RGS4-accelerated GTP hydrolysis; 0.039% of 390,000 active; Regulator of G-protein signaling 4 (Homo sapiens), P49798; also: potency is read from the fitted curve at half-maximal effect; % is scaled to controls: 0 for no effect and ±100 for the full control effect; nearly all actives have a fitted effect of over 75% in size
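MLSMR compounds (23 nl, pin-transferred) preincubated 10 min at room temperature with a 500nM (2x) first reagent, then RGS4 at 900nM (2x) plus Transcreener GDP mix added; fluorescence polarization (620/688 nm) read before and after 90 min at 30 °C.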
Mito fusion yeast: qHTS Assay for Small Molecule Inhibitors of Mitochondrial Division or Activators of Mitochondrial Fusion; S. cerevisiae fusion-defective mutant growth rescue, CellTiterGlo 48 h; 0.23% of 320,000 active; Potency, µM (doses to about 46.1 µM), for inactives: top-dose growth rescue (activation), actives largely listed as activators; also: potency is read from the fitted curve at half-maximal effect; % of control where 0% means no effect; nearly all actives have a fitted effect of over 45% in size
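Compounds are tested for their ability to restore growth of mitochondrial fusion-defective yeast strains at non-permissive 37C in YPEG medium over 48 hours. Viability is quantified by luciferase luminescence.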
ASM inhibitor: Inhibitors of Secretory Acid Sphingomyelinase (S-ASM): qHTS; Potency, µM (series often up to 57.5 µM), inactives show at the highest dose activity change, negative = inhibition, actives largely listed as inhibitors; 0.006% of 340,000 active; placental ASM, HMU-PC fluorogenic substrate, 60 min; AID 504937, 2011; also: potency is read from the fitted curve at half-maximal effect
Target sequence (P17405 47-631 limits assumed): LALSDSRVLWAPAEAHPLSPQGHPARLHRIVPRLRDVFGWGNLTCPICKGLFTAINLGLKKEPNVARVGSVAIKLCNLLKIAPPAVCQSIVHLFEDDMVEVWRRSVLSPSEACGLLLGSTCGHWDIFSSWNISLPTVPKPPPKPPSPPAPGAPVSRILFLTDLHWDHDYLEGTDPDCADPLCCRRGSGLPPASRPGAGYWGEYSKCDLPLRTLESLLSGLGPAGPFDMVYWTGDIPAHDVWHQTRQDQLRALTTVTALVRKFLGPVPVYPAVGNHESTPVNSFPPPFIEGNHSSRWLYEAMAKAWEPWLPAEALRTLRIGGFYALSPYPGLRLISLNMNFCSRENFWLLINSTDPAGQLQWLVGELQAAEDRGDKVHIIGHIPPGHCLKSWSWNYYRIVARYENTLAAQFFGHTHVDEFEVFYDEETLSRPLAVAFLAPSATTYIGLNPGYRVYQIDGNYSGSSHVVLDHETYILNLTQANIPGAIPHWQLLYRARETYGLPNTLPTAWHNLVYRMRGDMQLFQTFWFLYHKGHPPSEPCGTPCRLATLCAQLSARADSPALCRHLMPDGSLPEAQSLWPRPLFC
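Human placenta-derived ASM enzyme was preincubated with compound for 10 minutes at room temperature, then given fluorogenic substrate HMU-PC0 (9 uM final) for 60 minutes at 37 °C; a pH 10 stop preceded fluorescence reading at Ex 386/Em 447 nm.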
ClpP mod: qHTS Assay for Activators of ClpP; ATP-dependent Clp protease proteolytic subunit (Bacillus subtilis (strain 168)), P80244; purified B. subtilis ClpP, FRET peptide cleavage, 20 min; Potency, µM (top dose mostly 57.5 µM), inactives show at the top dose activity change, negative = active; 1.9% of 340,000 active; active = well fitted falling curve with a large enough effect; inconclusive = small, poorly fitted or top-dose-only effect; inactive = no such curve, though single readings can be large or run the other way; also: potency is read from the fitted curve at half-maximal effect; the source files actives as falling curves though it sought activators and does not explain the sign; nearly all actives have a fitted effect of over 65% in size
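Purified B. subtilis ClpP, 10 microg/mL final in Tris/HCl pH8 with KCl, BSA, glycerol and Tween-20, cleaved an Abz/nitrotyrosine-quenched decapeptide. Fluorescence (ex 320, em 430) was read at 0 and 20 min at room temperature. Delta was normalized to 5.8 microM ADEP and DMSO/no-enzyme controls.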
IDH1 R132H inh: qHTS for Inhibitors of mutant isocitrate dehydrogenase 1 (IDH1): qHTS; Isocitrate dehydrogenase [NADP] cytoplasmic (Homo sapiens), O75874; IDH1-R132H enzyme, NADPH consumption, diaphorase/resazurin fluorescence; Potency, µM (titrated, usually from 76.6 µM), without a hit: top-dose activity change, negative = inhibition, actives largely listed as inhibitors; 0.093% of 390,000 active; AID 602179, 2012; also: potency is read from the fitted curve at half-maximal effect; % is scaled to controls: 0 for no effect and ±100 for the full control effect; nearly all actives have a fitted effect of over 65% in size
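IDH1-R132H (0.5 ug/mL) preincubated 30 min with compound, then NADPH (0.016 mM) and alpha-KG (2 mM) added; 80 min at RT, pH 7.5. Remaining NADPH coupled via diaphorase/resazurin to fluorescence (540/590 nm); concentration-response curves normalized to no-enzyme control.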
An asterisk follows results filed as active; i = inactive; ? = inconclusive; . = no result given; ! = repeats disagree; [ ] = remark or other dose. This excerpt belongs to a sample that is enriched for hits. Unless noted, calls follow the shape of the dose curve; as a rule, active = well fitted curve in the direction sought with a large enough effect; inconclusive = small, poorly fitted or top-dose-only effect, or another doubt; inactive = no such curve, though single readings can be large; an effect the other way counts as inactive or inconclusive.

SMILES | LDHA inh | RGS4 inh | Mito fusion yeast | ASM inhibitor | ClpP mod | IDH1 R132H inh
CN1C(=O)c2cccc3c(Cl)ccc(c23)C1=O | -0.7 | 3.2% | -0.6% | 3.8% | 15.8µM* | 2.6%
CN1C2CCC1CC(NS(=O)(=O)c1cc(Cl)c(Cl)cc1Cl)C2 (stereo not given) | -3.9 | -16.6% | -2.6% | 0.0% | 35.5µM* | 1.0%
COc1cc(NC(=O)CN2CCN(S(=O)(=O)c3ccc(C(C)C)cc3)CC2)cc(OC)c1 | -0.7 | -3.0%[11.4 µM] | 20.3% | -1.0% | -1.8% | 3.5%
Cc1ccc(S(=O)(=O)NC(Cc2ccccc2)C(=O)NN)cc1 (stereo not given) | -1.8 | -39.4% | -0.4% | 1.8% | 1.0% | 5.2%
O=C(CCOc1cc(Cl)ccc1Cl)Nc1ccc(-n2cnnn2)cc1 | -1.3 | . | . | . | . | .
O=C(COC(=O)C12CC3CC(CC(Br)(C3)C1)C2)Nc1ccc([N+](=O)[O-])cc1Br | 1.4 | . | . | . | . | .
O=c1c2[nH]c3ccccc3c2ncn1CCN1CCCCC1 | -8.7 | 32.1% | 1.1% | -2.0% | 25.1µM* | 3.7%
Fc1ccccc1CSCc1ccc(-c2nc(-c3ccc4c(c3)OCO4)no2)o1 | -6.4 | . | . | . | . | .
COc1cccc(CNc2nc3nc(C)c(Cl)c(C)n3n2)c1 | -1.5 | -7.3% | -4.4% | 11.5% | 31.6µM* | 0.6%
CC12Cc3ccc4ccccc4c3C=C1C[N+](C)(C)C2 (stereo not given) | 2.4 | 9.5% | -1.4% | 0.4% | -0.9% | -1.7%
CCc1ccccc1OCCSc1nnc(-c2cc(OC)c(OC)c(OC)c2)o1 | -5.3 | 2.4% | . | . | 25.1µM* | 0.0%
COc1ccccc1C(=O)NC(=O)CSc1nc(C)cs1 | -2.1 | 15.6% | -2.4% | -2.5% | 28.2µM* | -2.5%
CC(C)C(=O)Nc1nc(-c2ccc(S(=O)(=O)N3CCOCC3)cc2)cs1 | -2.2 | 16.0% | 1.9% | -1.8% | 31.6µM* | 4.0%
CCOC(=O)c1cc2c(=O)n3ccccc3nc2n(CC(C)C)c1=NC(=O)c1ccco1 | -3.6 | -3.8% | 14.0% | 447.3% | 7.08µM* | -1.8%
Nc1ccc(C(=O)OCC(=O)N2CCc3ccccc3C2)cc1[N+](=O)[O-] | 2.1 | 11.9% | 11.2µM* | -9.8% | -6.5% | 4.1%
CCC1=NN2C(=N)/C(=C/c3cc(C)n(Cc4ccccc4)c3C)C(=O)N=C2S1 | -6.3 | -22.0% | 1.0% | -13.2% | 25.1µM* | -4.1%
Cc1cc(SCC(=O)NC(=O)NCc2ccccc2)nc2ccccc12 | -3.4 | . | . | . | . | .
Cc1nnsc1-c1nc2ccccc2[nH]1 | -5.9 | 2.1% | 3.1% | 5.3% | 25.1µM* | 2.5%
CCOC(=O)c1[nH]c2cc3c(cc2c1NC(=O)CN1CCc2ccccc2C1)OCO3 | 6.1 | 17.2%[11.4 µM] | -0.4% | -2.5% | 3.16µM* | -2.7%
COc1ccc2[nH]c(=O)c(C(c3nnnn3CC3CCCO3)N3CCc4ccccc4C3)cc2c1 (stereo not given) | 4.8 | 4.3% | 1.5% | 54.2% | 31.6µM* | 5.2%
COc1ccc(C(=O)NC(=S)NCCO)cc1I | 6.0 | . | . | . | . | .
COC(=O)Nc1ccccc1Cc1ccccc1 | -0.6 | . | . | . | . | .
Cc1cc(=O)oc2cc(Oc3ncccn3)ccc12 | -2.9 | -29.7% | 3.9% | 172.6% | 31.6µM* | -5.1%
O=C(CC1N=C2c3ccccc3N=C(SCc3cccc(F)c3)N2C1=O)NC1CCCCC1 (stereo not given) | 2.6 | -8.1% | . | . | 0.4% | -0.9%
